# Reference: PubChem BioAssay AID463173 (ICCB-Longwood Screening Facility, Harvard Medical School, 2010)
# Where “and” joins values, the source holds several entries; their conditions need not be identical. Identical values can stand only once. Hit rate of the full screen: of about 52,000 compounds, about 1,700 (3.3%) were called active. This is one part of a sample in which actives are shown more often than they occur. Rule as the data show it: active = survival mostly below about 52% (no sharp cut-off); inactive = mostly above about 56%. More than one record can exist for a structure, and the calls need not agree.
# Tested on: Wild type
# Experiment: growth inhibition of S. aureus wild type versus tarO mutant, primary screen, teichoic acid synthesis inhibitors, RN4220, OD600 (AID 463173)
# Conditions: S. aureus RN4220 wild type/DeltatarO growth, OD600, 18 h, stronger effect = lower value, screened at 18.75 µg/mL (by protocol)
row,Compound,survival
1,O=C(O)c1c(-c2ccccc2)oc2ccc(OCc3ccc(Cl)c(Cl)c3)cc12,0% (active)
2,COc1cccc(-c2nn(C)c3sc(C(=O)N4CCN(c5cccc(C)c5)C(C)C4)cc23)c1 (centres undefined),72% (inactive)
3,CCOc1cc(C(=O)NCc2nc(-c3cccc(C)c3)no2)cc(OCC)c1OCC,89% (inactive)
4,Cc1ccc(NC(=O)CCc2nnc3n(C)c(=O)c4sccc4n23)cc1C,72% (inactive)
5,CC(C)(C)c1ccc(C(=O)Nc2cc(-c3nc4ccccc4o3)ccc2Cl)cc1,2% (active)
6,CCc1ccc(NC(=O)CSc2nc(C)c(C(=O)Nc3ccccc3)c(-c3ccc(OC)c(OC)c3)c2C#N)cc1,85% (inactive)
7,CCCN1C(=O)C(O)(CC(=O)c2ccc(C(C)C)cc2)c2ccccc21 (centres undefined),129% (inactive)
8,CCC(C)(C)n1nnnc1C(c1ccccc1OC)N1CCN(C(=O)c2ccco2)CC1 (centres undefined),105% (inactive)
9,COc1ccc(CNC(=O)CCc2c(C)nc3nc(CNC(=O)OC(C)(C)C)nn3c2C)cc1,77% (inactive)
10,CCOC(=O)C(C)Sc1nc(-c2ccccc2)ccc1C#N (centres undefined),107% (inactive) and 0% (active)
11,CCN(C(=O)C1CCC(CNS(=O)(=O)c2cccc3nsnc23)CC1)c1ccccc1 (centres undefined),76% (inactive)
12,O=C(CSc1n[nH]c(-c2ccccc2Cl)n1)N1CCN(c2ccccc2F)CC1,123% (inactive)
13,CCOC(=O)C1CCC(CN(Cc2cccc(Br)c2)S(=O)(=O)c2ccc(Cl)cc2)CC1 (centres undefined),90% (inactive)
14,CN(C)c1ccc(Nc2ncnc3sc4c(c23)CCCC4)cc1,124% (inactive)
15,COc1ccc(CCNC(=O)c2cc(=O)[nH]c3ccc(S(=O)(=O)N4CCCCC4C)cc23)cc1OC (centres undefined),127% (inactive)
16,COc1ccc(N2CCN(C(=O)CCn3nc(C)c(S(=O)(=O)N4CCCC4)c3C)CC2)cc1,80% (inactive)
17,CCN(C(=O)CSc1nc(-c2ccccc2)no1)c1ccccc1,85% (inactive)
18,FC(F)(F)c1cc(-c2ccccc2)nc2cc(-c3ccccc3)nn12,75% (inactive)
19,CCc1cccc(-n2nnc(-c3nsc(NC(=O)c4ccc(C)cc4)n3)c2C)c1,53% (inactive)
20,O=C(Nc1ccc2c(c1)N(C1CCCC1)C(=O)c1ccccc1S2)c1ccc(F)cc1,87% (inactive)
21,Cc1ccc(S(=O)(=O)NCCc2nnc3ccc(SCC(=O)Nc4c(C)cc(C)cc4C)nn23)cc1,86% (inactive)
22,NC(=O)CSc1nc2ccc(NC(=O)COc3ccccc3)cc2s1,86% (inactive)
23,Cc1cccc(C(=O)Nc2ccc(N3CC=C(c4ccccc4C)CC3)c(C(=O)O)c2)c1,66% (inactive)

row,Compound,survival
1,CSc1nc(Nc2cccc(C)c2)c(C#N)c(-c2ccccc2)n1,104% (inactive)
2,Cc1cccc(NC(=O)N2CCC(CN3CCCCCC3)CC2)c1C,55% (inactive)
3,CCCc1nn2c(=O)cc(COC(=O)c3cccc(NC(=O)c4ccc(OCC)cc4)c3)nc2s1,-2% (active)
4,CC(Oc1ccccc1)C(=O)Nc1ccc(C(=O)OCc2cc(=O)n3ccsc3n2)cc1 (centres undefined),72% (inactive)
5,CCCCNC(=O)c1c(C)oc2ncn(CC(C)C)c(=O)c12,1% (active)
6,Cc1cccc(C)c1Nc1c(-c2ccccc2Cl)nc2cnccn12,123% (inactive)
7,Cc1cccn2c(=O)cc(COc3ccc(NC(=O)c4cccc(F)c4)cc3)nc12,-1% (active)
8,CCCCN(CC)C(=O)c1cc2c(=O)n3cccc(C)c3nc2s1,77% (inactive)
9,Cc1c2cnn(CC(=O)O)c(=O)c2c(C)n1Cc1cccc(Cl)c1,80% (inactive)
10,CCc1ccccc1NC(=O)CC(c1ccc(F)cc1)N1Cc2ccccc2C1=O (centres undefined),121% (inactive)
11,COc1ccc(C2=C(C(C)=O)Sc3nnc(-c4ccccc4)n3N2C(C)=O)cc1,76% (inactive)
12,O=C(Nc1ccccc1Cl)c1ccc(F)c(S(=O)(=O)NCc2ccc(Cl)c(Cl)c2)c1,69% (inactive)
13,CCOc1cccc2cc(-c3cn4c(n3)sc3ccccc34)c(=O)oc12,64% (inactive)
14,CCOc1ccccc1Nc1cc(-c2ccccc2)nc(C)n1,78% (inactive)
15,CCS(=O)(=O)N1CC(=O)N(c2ccccc2C)C(C)(C(=O)NC2CCCCC2)C1 (centres undefined),82% (inactive)
16,Oc1ccc(Nc2nc3ccccc3n3cnnc23)cc1,78% (inactive)
17,Nc1ccc2nc(CCc3ccccc3)[nH]c2c1,106% (inactive)
18,COc1ccc(OC)c(NC(=O)c2nc(S(=O)(=O)Cc3ccc(F)cc3)ncc2Cl)c1,-3% (active)
19,CCOc1ccc(Cn2nnc3c(=O)[nH]c(C4CCN(C(=O)c5ccccc5)CC4)nc32)cc1,3% (active)
20,COc1ccc(C(=O)N(Cc2ccc(N(C)C)cc2)Cc2ccco2)cc1Cl,81% (inactive)
21,COc1cccc(NC(=O)c2nnn(Cc3cccc(C(F)(F)F)c3)c2N)c1,87% (inactive)
22,COC(=O)c1sccc1S(=O)(=O)N(CC(=O)Nc1c(C)cccc1C)c1ccc(C)c(C)c1,78% (inactive)
23,C#CC(C)(CC)NC(=O)Cn1nnc(-c2ccc(OCc3ccccc3C)cc2)n1 (centres undefined),143% (inactive)

row,Compound,survival
1,CCCc1ccc(-c2ccc(C(=O)Oc3ccc(Br)cc3)cc2)nc1,140% (inactive)
2,CCOc1cccc2sc(NC(=O)c3ccc(S(=O)(=O)N4CCCCC4C)cc3)nc12 (centres undefined),10% (active)
3,Cc1ccccc1Nc1c(-c2ccccc2)nc2cccc(C)n12,73% (inactive)
4,CCOc1cc(C(=O)Nc2ccc3nc(N4CCN(C)CC4)cc(C)c3c2)cc(OCC)c1OCC,134% (inactive)
5,CC1CCN(C(=O)CSc2n[nH]c(-c3ccc(F)cc3)n2)CC1,76% (inactive)
6,CCc1ccc(NC(=O)Cc2c(C(=O)O)c(C)cn2C)cc1,76% (inactive)
7,COc1ccc(Cn2c(CO)cnc2SCc2ccccc2)cc1,69% (inactive)
8,NC(=O)/C=C/C(=O)Nc1ccc2c(c1)OCO2,89% (inactive)
9,COc1ccc(CNC(=O)CCC2N=C3c4ccccc4N=C(SCc4ccccc4F)N3C2=O)cc1 (centres undefined),10% (active)
10,CN(C(=O)Nc1cn(C)c(=O)c2ccccc12)c1ccccc1,-6% (active)
11,CCCCN(CC)C(=O)CSc1nc2n[nH]c(C)c2c(=N)n1-c1cccc(OC)c1,120% (inactive)
12,COc1ccc(-c2noc(-c3cccc(OC)c3OC)n2)cc1,-3% (active)
13,O=C(CSc1nnc(-c2ccccc2Cl)o1)N1CCCc2ccccc21,35% (inactive)
14,O=C(O)c1ccc(-c2ccc(/C=N/N3C(=O)C4C(C3=O)C3C=CC4C34CC4)o2)cc1 (centres undefined),110% (inactive)
15,COc1cccc(NS(=O)(=O)c2ccc3[nH]cc(C(=O)NC4CCCCC4)c(=O)c3c2)c1,50% (inactive)
16,CCN(C(=O)Cn1c(C(=O)OC)cc2oc3ccccc3c21)c1cccc(C)c1,24% (active)
17,CCCOc1ccc(NC(=O)CC2C(=O)N(c3ccccc3)C(=O)N2Cc2ccc(F)cc2)cc1 (centres undefined),-1% (active)
18,COc1ccc(NC(=O)CN2C(=O)c3cccnc3Sc3ccccc32)cc1OC,81% (inactive)
19,Cc1ccc(CCNC(=O)c2ccc3c(c2)N(Cc2cccc(F)c2)C(=O)c2ccccc2S3)cc1,71% (inactive)
20,CCc1ccc(NC(=O)CC2C(=O)N(c3cccc(C)c3)C(=O)N2Cc2cccs2)cc1 (centres undefined),-3% (active)
21,CC(C)(C)OC(=O)N1CCC2(CC1)C(C#N)=C(N)OC1=C2C(=O)CCC1,104% (inactive)
22,Cc1cc(NC(=O)c2ccccc2Cl)ccc1NC(=O)c1ccccc1,85% (inactive)
23,COc1ccc(-c2cc(C(F)(F)F)nc(SCC(=O)NCCc3ccccc3)n2)cc1OC,81% (inactive)

row,Compound,survival
1,COc1ccc(OCCn2c(C3CC(=O)N(c4ccc(F)cc4)C3)nc3ccccc32)cc1 (centres undefined),84% (inactive)
2,COc1ccc(-n2ncc3c(NC4CCCC4)ncnc32)cc1,129% (inactive)
3,CCCCOc1ccccc1Cn1c(=O)sc2ccccc21,-4% (active)
4,CCOC(=O)c1ccc(NC(=O)CC2C(=O)N(c3ccccc3)C(=O)N2Cc2ccc(C)cc2)cc1 (centres undefined),58% (inactive)
5,Cc1nn2c(C)c(C(=O)NCC(C)c3ccccc3)cnc2c1-c1ccccc1 (centres undefined),75% (inactive)
6,O=C(NCc1cccnc1)c1cn(C2CC2)c2cc(N3CCN(C(=O)c4cccc(Cl)c4)CC3)c(F)cc2c1=O,0% (active)
7,O=C(Nc1ccc(N2CCOCC2)c(C(=O)O)c1)c1ccc(Br)cc1,0% (active)
8,CCN1C(=O)C(C2SC(=S)N(CC)C2=O)SC1=S (centres undefined),98% (inactive)
9,CCOc1ccc(NC(=O)CC2C(=O)N(c3cccc(C)c3)C(=O)N2Cc2cccs2)cc1 (centres undefined),85% (inactive)
10,COc1ccc(-c2nc(N)n(C(C)=O)n2)cc1,107% (inactive)
11,COc1ccc(CNS(=O)(=O)c2ccc(-c3cc(C(F)(F)F)on3)s2)cc1OC,133% (inactive)
12,COc1ccc(-c2cc(C(F)(F)F)nc(NCc3ccccc3)n2)cc1OC,66% (inactive)
13,COc1ccc(CNc2nc(-c3ccc(Cl)cc3)cc(C(F)(F)F)n2)cc1,-4% (active)
14,Cc1c(Cl)cccc1NC(=O)Cn1c(=O)n(Cc2nc(-c3ccccc3)no2)c(=O)c2cc3c(cc21)OCO3,135% (inactive)
15,Cc1ccc(S(=O)(=O)c2cn(C)c3cc(N4CCCCC4)c(F)cc3c2=O)cc1,74% (inactive)
16,COc1cccc(Nc2sc(C(=O)c3ccc(F)cc3)c(N)c2C(=O)NCc2ccc(C)cc2)c1,63% (inactive)
17,Cc1ccccc1C(=O)NC1CCN(CC(=O)NC(C)(C)C)CC1,100% (inactive)
18,COc1cccc(/C=N/NC(=O)CSCc2ccccc2)c1O,108% (inactive)
19,Cc1ccc2[nH]c(CSc3nnc(NC(=O)c4ccccc4C)s3)cc(=O)c2c1,72% (inactive)
20,COc1ccc(C(=O)NCC(c2ccc3c(c2)OCO3)N2CCN(c3ccccc3F)CC2)cc1 (centres undefined),77% (inactive)
